Experimental data published in PubChem BioAssay AID1851 (National Center for Advancing Translational Sciences (NCATS), 2009).
The campaign covered roughly 16,000 compounds. About 5,700 (36%) were called active. Not shown: some 24% with an inconclusive outcome. This is one part of the list. A number with no mark means an inactive call. Calls come from the whole dose curve; as a rule, active = well fitted curve in the direction sought with a large enough effect; inconclusive = small, poorly fitted or top-dose-only effect, or effect the other way; inactive = no such curve, though single readings can be large or run the other way. Numbered stars: 1 amine (or outer) side, 2 acyl side, 3 side chain; on linkers, the order of the positions; unused ones are H or OH. Bridge positions count the residues as written; N and C are the ends. Square brackets hold non-standard residues; d marks the D form. Peptide text beside a SMILES is read from it. I, II: the chains in the order shown. Actinocin(9to1) = Cc1c2oc3c(C)ccc(C(=O)[*:1])c3nc-2c(C(=O)[*:2])c(N)c1=O; aThr = C[C@H](O)[C@H](N)C(=O)O; NMeV = CN[C@H](C(=O)O)C(C)C; Sar = CNCC(=O)O

Each molecule was assayed against Cytochrome P450 1A2 (Homo sapiens) (UniProt P05177) (assay: Cytochrome panel assay with activity outcomes). Settings: recombinant CYP, pro-luciferin dealkylation, luminescence, p450-cyp1a2; series mostly up to 57.1 µM; activity, negative = inhibition: at the top concentration.
Cytochrome P450 1A2 (Homo sapiens), sequence (P05177 whole entry, looked up): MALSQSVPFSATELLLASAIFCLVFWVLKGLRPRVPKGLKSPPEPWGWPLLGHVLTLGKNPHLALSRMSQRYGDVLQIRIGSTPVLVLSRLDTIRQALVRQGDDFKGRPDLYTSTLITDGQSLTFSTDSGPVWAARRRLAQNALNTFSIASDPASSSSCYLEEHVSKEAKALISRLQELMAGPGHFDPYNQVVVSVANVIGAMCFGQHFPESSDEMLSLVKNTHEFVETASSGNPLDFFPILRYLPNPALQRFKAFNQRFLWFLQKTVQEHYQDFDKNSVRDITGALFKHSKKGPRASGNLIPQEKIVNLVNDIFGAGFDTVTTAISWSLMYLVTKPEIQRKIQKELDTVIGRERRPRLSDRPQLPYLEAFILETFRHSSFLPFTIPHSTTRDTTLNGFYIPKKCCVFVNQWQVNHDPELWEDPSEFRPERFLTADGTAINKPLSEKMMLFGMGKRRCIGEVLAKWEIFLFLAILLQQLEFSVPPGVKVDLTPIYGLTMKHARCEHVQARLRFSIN
% is set by controls: 0 for no effect and ±100 for the full control effect.

Row | SMILES | activity, negative = inhibition | AC50
1 | Cc1ccc(C(=O)/C=C/c2c[nH]c3ccccc23)cc1 |  | 5.62 µM (active)
2 | COCC(=O)N1CCC2(CCCN(C(=O)Nc3ccc(OC)cc3)C2)CC1 | -12% | 
3 | Cc1c2oc3c(C)ccc(C(=O)N[C@@H]4C(=O)N[C@@H](C(C)C)C(=O)N5CCC[C@@H]5C(=O)N(C)CC(=O)N(C)[C@@H](C(C)C)C(=O)O[C@H]4C)c3nc-2c(C(=O)N[C@@H]2C(=O)N[C@@H](C(C)C)C(=O)N3CCC[C@@H]3C(=O)N(C)CC(=O)N(C)[C@@H](C(C)C)C(=O)O[C@H]2C)c(N)c1=O (I: [aThr]V[dP][Sar][NMeV] / II: [aThr]V[dP][Sar][NMeV]; ester I:1-I:C, II:1-II:C; linker I:N-II:N via Actinocin(9to1)) | -34.7% | 
4 | O=C(O)c1cccnc1SCC(=O)N1CCCCCC1 | -7.56% | 
5 | C=C1C(=O)C=C2CN(C(=O)c3ccccc3)[C@@](Cc3ccc(OC)cc3)(C(=O)OC)[C@@H]12 |  | 15.8 µM (active)
6 | CC1(C)CC(=O)c2c(Cc3ccccc3)n[nH]c2C1 | -21.9% | 
7 | Cc1cc(C)c2cc(C#N)c(NCCOC(=O)c3ccccc3C)nc2c1 |  | 1.26 µM (active)
8 | CCOC(=O)CCN1C(=O)[C@H]2[C@H]3[C@H](O)[C@H](O)C/C(=N/OCc4ccccc4)[C@@H]3CC[C@@H]2C1=O | 4.94% [at 11.4 µM] | 
9 | COc1cc(/C=N/Nc2snc(SC)c2C#N)cc(OC)c1OC |  | 4.47 µM (active)
10 | C=CCSC1=Nc2sccc2C2=NC(=O)CN12 |  | 1.78 µM (active)
11 | Cc1cccc(C(=O)c2ccccc2C(=O)O)c1O | -1.11% | 
12 | CN[C@H]1[C@@H](O[C@@H]2[C@H](O[C@@H]3[C@@H](O)[C@@H](O)[C@@H](N=C(N)N)[C@@H](O)[C@@H]3N=C(N)N)O[C@H](C)[C@@]2(O)C=O)O[C@@H](CO)[C@@H](O)[C@H]1O | -0.443% [at 25.6 µM] | 
13 | CCn1c2ccccc2c2cc(NS(=O)(=O)c3ccccc3C)ccc21 |  | 3.16 µM (active)
14 | COc1ccc(C(=O)c2cnc3ccccc3c2-c2ccccc2)cc1 |  | 15.8 µM (active)
15 | O=C(COC(=O)c1cccnc1Cl)c1ccccc1 |  | 11.2 µM (active)
16 | COc1ccccc1CN1CCC2(CC1)CCN(C(=O)c1ccco1)CC2 | -0.397% | 
17 | CC1=CC(=C2C(=O)c3ccccc3C2=O)C=C(C)O1 |  | 0.2 µM (active)
18 | COc1ccc(NC(=O)C23CC4CC(C2)CC(n2cnc(Br)n2)(C4)C3)c(C)c1 | -11% | 
19 | C=C(C)C1Cc2nc(N)nc(C)c2C1 (configuration not stated) |  | 3.16 µM (active)
20 | COc1ccccc1CNc1ncnc2ccc(-c3cccnc3)cc12 |  | 0.316 µM (active)
21 | O=C(c1coc2ccccc2c1=O)N1CCN(c2cccc(C(F)(F)F)c2)CC1 |  | 31.6 µM (active)
22 | COc1cc(C=O)ccc1OCCCOc1ccccc1C(=O)O | -8.32% | 
